The source of these data is PubChem BioAssay AID588855 (National Center for Advancing Translational Sciences (NCATS), 2011).

The campaign covered roughly 410,000 compounds. About 5,000 (1.2%) were called active. Another 13% or so got no clear call; they are omitted. This excerpt belongs to a sample that is enriched for actives. Unmarked numbers belong to inactive results. The call rests on the fitted dose curve; in most records, active means well fitted inhibition curve with a large enough effect; inconclusive means small, poorly fitted or top-dose-only effect; inactive means no such curve, though single readings can be large or run the other way.
On the % scale 0 is the no-effect control and ±100 the full control effect; potency means the concentration at half of the fitted maximal effect.

This assay is described as follows: qHTS for Inhibitors of TGF-b. Further: nearly all actives have a fitted effect of over 65% in size. The note with it: HepG2 CAGA-GFP TGF-b/SMAD3 reporter, GFP fluorescence, 18 h, TGF-beta stimulated, 500 pg/mL final; series mostly up to 46.1 µM; activity, negative = inhibition: at the top concentration. The method in brief: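 Inhibition of TGF-beta-driven CAGA-GFP reporter expression in HEPG2 cells is measured by cellular GFP fluorescence after 18 h stimulation with 500 pg/mL recombinant TGF-beta in 1% FBS medium at 37 degrees C.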
Background: In qHTS, concentration-response curves come from the screen itself.
On to `CCOc1c2ccc(C(=O)NCc3ccc4c(c3)OCO4)cc2nn1C`, for which the “activity, negative = inhibition” value is -8.29%.

As to `COc1ccc(C2(O)C(=O)Nc3ccccc32)cc1` (stereo unspecified), the “activity, negative = inhibition” value is -0.596%.

As for `Cc1ccc(-n2c3nc(=O)[nH]c(=O)c-3cc3c(Cl)cccc32)cc1`, the “activity, negative = inhibition” value is 8.21%.

Turning to `CCN1CCC(O)(/C=C/c2ccc(C)cc2)C(C(=O)/C=C/c2ccc(C)cc2)C1` (stereo unspecified), the Potency is 11.2 µM (active).

Turning to `CCCCNS(=O)(=O)CCNCc1ccccc1OC`, the “activity, negative = inhibition” value was 6.03%.

For `Cc1cccc(OCC(=O)N(Cc2ccc(C(C)C)cc2)Cc2ccco2)c1C`, the “activity, negative = inhibition” value is -18.9%.

For the compound `CCN(CC)CCNC(=O)Cn1ncc2c3ccccc3n(Cc3ccccc3C)c2c1=O`, the Potency is 14.1 µM (active).

With `CCOC(=O)N1CCC(NC(=O)c2cnn(-c3cccc(C)c3)c2C2CCN(C(=O)OC(C)(C)C)CC2)CC1`, the “activity, negative = inhibition” value was -6.58%.

With `Clc1cccc(Cc2c(-c3cccc(Cl)c3)nc3ccc(Cl)cn23)c1`, the Potency is 10 µM (active).

With `CC(C)(C)c1ccc(C(=O)C[N+]2(C)CCCc3ccccc32)cc1` (stereo unspecified), the “activity, negative = inhibition” value is -15.7%.

`COc1ccc(NC(=O)c2sc3nc(-c4cc5cccc(OC)c5oc4=O)[nH]c(=O)c3c2C)cc1`: the “activity, negative = inhibition” value is -21.6%.

Take `CCC(=O)Nc1ccc(C)cc1-c1nc2ccccc2n(Cc2ccccc2)c1=O`: the “activity, negative = inhibition” value was -5.27%.

For `O=C(NNC(=O)C(O)c1ccccc1)NC1CCCCC1` (stereo unspecified), the “activity, negative = inhibition” value is 20.3%.

For the compound `O=C(COc1ccc(Br)cc1F)NC1CCN(Cc2ccccc2)CC1`, the “activity, negative = inhibition” value is 13.6%.

Turning to `CC(C)c1cc(C(=O)NC2CCCCCC2)c2ccccc2n1`, the “activity, negative = inhibition” value is -0.515%.

With `Oc1ccc(Cl)cc1C1C=C(c2ccc3c(c2)OCO3)NC(c2ccc(F)c(Br)c2)N1` (stereo unspecified), the Potency is 10 µM (active).

On to `CCCCN1C(=O)C(C)=C(C)C1OCCc1ccc(OC)c(OC)c1` (stereo unspecified), for which the “activity, negative = inhibition” value is -21.6%.

With `O=C1[C@H]2[C@@H](c3ccc(Cl)cc3)N3C(=O)N(c4cccc(F)c4)C(=O)[C@@]3(Cc3ccccc3)[C@H]2C(=O)N1C1CCCCC1`, the “activity, negative = inhibition” value is -18.1%.

For the compound `Cc1ccccc1-c1nc(SCC(=O)N(C)c2ccccc2)c2c(=O)n(C)c(=O)n(C)c2n1`, the “activity, negative = inhibition” value was 6.3%.

On to `N#Cc1ccc[n+](CC(=O)c2ccc(F)cc2)c1`, for which the “activity, negative = inhibition” value was -10.5%.

Regarding `COc1ccccc1CNC(=O)C(=O)NCC(c1cccs1)S(=O)(=O)c1cccs1` (stereo unspecified), the “activity, negative = inhibition” value was 2.99%.

On to `CCOc1cc(/C=C(\C#N)C(=O)Nc2ccccc2C)ccc1OCc1cc(=O)n2nc(CC)sc2n1`, for which the “activity, negative = inhibition” value was -28.7%.

With `CCOCCn1ccc2c(OCC(=O)NCc3ccc(C)cc3)cccc2c1=O`, the “activity, negative = inhibition” value is -0.375%.

With `COC(=O)c1ccc(OCC(=O)NC(C)(C)C)cc1`, the “activity, negative = inhibition” value was 4.89%.

Consider `Cc1ccccc1-c1n[nH]c(=S)n1/N=C/c1ccc(-c2ccccc2Br)o1`, for which the “activity, negative = inhibition” value is 1.01%.

For the compound `CN(c1ccccc1)S(=O)(=O)c1cc(C(=O)N2CCN(c3ncccn3)CC2)ccc1Cl`, the “activity, negative = inhibition” value is -18.2%.

Take `CCN(CCCNC(=O)c1ccc(Sc2ccc(C)cc2)c(NC(C)=O)c1)c1cccc(C)c1`: the “activity, negative = inhibition” value is -2.89%.

On to `COc1ccc(C)cc1S(=O)(=O)N1CCN(S(=O)(=O)c2cc(C(=O)O)ccc2C)CC1`, for which the Potency is 6.31 µM (active).

Turning to `CCCCN(C)S(=O)(=O)c1ccc(C(=O)Nc2sc3c(c2C(N)=O)CC(C)(C)NC3(C)C)cc1`, the “activity, negative = inhibition” value is -1.07%.

On to `CCn1cc2nc(SCc3ccccc3Cl)n(CCc3ccccc3)c(=O)c2n1`, for which the “activity, negative = inhibition” value is -0.372%.

For `Cc1ccc(-n2nnnc2CNC(=O)c2ccccc2C)cc1C`, the “activity, negative = inhibition” value is -0.406%.

`CCN(c1ncnc2c1cnn2-c1ccc(C)cc1)C1CCCCC1`: the “activity, negative = inhibition” value is 4.65%.

Regarding `C=C(C)C(=O)O[C@H]1C/C(C)=C\C(=O)/C=C(\C)[C@H](O)[C@@H]2OC(=O)C(=C)[C@@H]21`, the Potency is 3.55 µM (active).

On to `CCCn1c(=N)c(C(=O)NCc2ccccc2)cc2c(=O)n3cccc(C)c3nc21`, for which the “activity, negative = inhibition” value was 86.4%.

As to `COc1ccccc1CNC(=O)NCc1noc2ccc(C)cc12`, the “activity, negative = inhibition” value was 1.22%.

As to `O=C(Nc1ccc(Cl)cc1)c1cnn2c1NC(=C1CC1)C=C2C(F)F`, the “activity, negative = inhibition” value was 6.09%.

With `COc1ccc(CCNc2nc3c(-c4cccc(F)c4)nnn3c3ccccc23)cc1OC`, the “activity, negative = inhibition” value is 2.93%.

For `Brc1nc2ncnc(NCc3ccco3)c2[nH]1`, the “activity, negative = inhibition” value was 17.8%.

On to `CCCCNc1ccc(-c2nc(-c3ccncc3)no2)cc1[N+](=O)[O-]`, for which the “activity, negative = inhibition” value was -16.9%.

In the case of `O=C1NC(Nc2nc3ccccc3s2)(C(F)(F)F)C(=O)N1C1CCCCC1` (stereo unspecified), the Potency was 7.94 µM (active).

Regarding `COC(=O)c1sc(-c2ccc(C(C)(C)C)cc2)cc1NC(=O)/C=C/C(=O)O`, the Potency is 8.91 µM (active).

`Cc1ccc(C)c(CN2C(=O)c3ccccc3S(=O)c3ccc(C(=O)N4CCOCC4)cc32)c1` (stereo unspecified): the “activity, negative = inhibition” value is -28.2%.

As to `Cc1ccccc1CNC(=O)CSc1nnc(C)c2c(C)n(-c3ccccc3)nc12`, the “activity, negative = inhibition” value was 1.99%.

For the compound `O=C(NCCCN1CCCCC1)c1ccc2c(c1)NC(=O)C(N1CCOCC1)S2` (stereo unspecified), the “activity, negative = inhibition” value was -0.157%.

For `CC(=O)c1ccc(NC(c2ccc(F)cc2)c2nnc(-c3ccccc3)o2)cc1` (stereo unspecified), the “activity, negative = inhibition” value is 0.279%.

Consider `O=C1CCCC2=C1C(c1cccs1)CC(=O)N2c1ccc(F)cc1` (stereo unspecified), for which the “activity, negative = inhibition” value was 16.1%.

Take `Cc1ccc(C)c(S(=O)(=O)N2CCN(CC(=O)Nc3ccc([N+](=O)[O-])cc3)CC2)c1`: the Potency is 8.91 µM (active).

As to `CC(C)(C)OC(=O)N(Cc1ccco1)S(=O)(=O)c1ccccc1Br`, the “activity, negative = inhibition” value was 6.04%.

As to `Cc1cccc(NC(=O)c2ccc([N+](=O)[O-])o2)c1`, the Potency was 11.2 µM (active).

With `CC(OC(=O)/C=C/c1ccccc1)C(=O)NC1CCCCC1C` (stereo unspecified), the “activity, negative = inhibition” value was -16.4%.

Take `Cc1cccc(C(=O)NC(=S)N(C)C2CCCCC2)c1`: the “activity, negative = inhibition” value was 0%.
